From PubChem
BoNT A protease = BoNT A light chain protease inhibition | multiplex microsphere protease substrate cleavage, flow cytometry | inhibition, % at 10 µM | actives 0.17% (n = 360,000); note: plate controls were buffer without enzyme for full effect and enzyme alone for no effect
Anthrax LF inh2 = anthrax lethal factor protease inhibition; multiplex microsphere protease cleavage assay, LF; P15917; AID 588501; actives 0.12% (n = 360,000); inhibition, % at 10 µM; note: plate controls were buffer without enzyme for full effect and enzyme alone for no effect
Target sequence (P15917 whole entry, looked up): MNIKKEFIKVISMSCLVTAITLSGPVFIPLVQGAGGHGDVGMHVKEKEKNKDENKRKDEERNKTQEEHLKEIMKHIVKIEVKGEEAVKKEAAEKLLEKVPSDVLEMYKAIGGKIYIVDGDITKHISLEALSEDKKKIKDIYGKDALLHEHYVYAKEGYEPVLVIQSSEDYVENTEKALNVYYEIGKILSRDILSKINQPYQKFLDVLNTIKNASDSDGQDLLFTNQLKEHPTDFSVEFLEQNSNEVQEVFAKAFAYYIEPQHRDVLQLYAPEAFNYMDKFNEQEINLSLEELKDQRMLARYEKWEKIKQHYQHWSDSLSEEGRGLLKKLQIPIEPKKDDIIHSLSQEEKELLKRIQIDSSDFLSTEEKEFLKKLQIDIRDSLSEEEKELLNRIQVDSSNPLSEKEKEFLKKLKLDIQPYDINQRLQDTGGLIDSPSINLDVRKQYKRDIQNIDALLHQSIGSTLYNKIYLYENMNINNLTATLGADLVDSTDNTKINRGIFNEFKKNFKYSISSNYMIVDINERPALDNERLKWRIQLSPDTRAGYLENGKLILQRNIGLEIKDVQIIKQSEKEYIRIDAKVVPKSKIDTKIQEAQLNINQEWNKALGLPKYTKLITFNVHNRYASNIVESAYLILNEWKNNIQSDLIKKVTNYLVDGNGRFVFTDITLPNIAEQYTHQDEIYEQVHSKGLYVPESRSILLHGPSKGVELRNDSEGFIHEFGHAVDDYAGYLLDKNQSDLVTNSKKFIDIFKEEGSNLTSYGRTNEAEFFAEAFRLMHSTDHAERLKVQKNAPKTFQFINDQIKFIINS
MazF activator = MazEF (E. coli) toxin RNase activation. FAM/BHQ RNA-DNA oligo cleavage fluorescence, 5 h. actives 0.32% (n = 350,000). activation, % at 20 µM. AID 504720; in the data active = activation above about 50%
Bead autofluor = counter-screen for toxin protease inhibitors: compound fluorescence | compound autofluorescence counterscreen, microsphere flow cytometry; stronger effect = higher value | fluorescence intensity (no concentration beside the values) | actives 3.1% (n = 360,000) | AID 624483; in the data active = fluorescence intensity above about 16000; inconclusive = no clear call, values can overlap the other calls
BoNT F protease = BoNT F light chain protease inhibition; Multiplex microsphere protease cleavage assay, flow cytometry; inhibition, % at 10 µM; actives 0.22% (n = 360,000); AID 588497; in the data active = inhibition above about 35%, passing the limit was not always enough; inconclusive = no clear call, values can overlap the other calls; note: plate controls were buffer without enzyme for full effect and enzyme alone for no effect
* hit, by the source's call; ? = inconclusive; nt = no result shown; + = active, no number. Shown are actives, neighbours in structure and some others; about 3.7% of the full set was active somewhere. Cut-off read from the data, not from the text of the source, unless noted: active = inhibition above about 30%; inconclusive = no clear call, values can overlap the other calls; inactive = below that.

SMILES	BoNT A protease	Anthrax LF inh2	MazF activator	Bead autofluor	BoNT F protease
NCC12CC3CC(C1)CC(CN)(C3)C2	0	-3	-3	23074*	-7
Cn1c(SCc2nc(-c3ccccc3)no2)nnc1-c1cccs1	?	-7	-2	20460*	5
COC(=O)c1ccccc1NC(=O)NC1CCCC1	0	-1	-5	2246	0
CCOC(=O)c1nc(C)[nH]c1C(=O)OCC	?	-4	-9	22419*	0
Cc1cccc(C=Nc2ccccc2C(N)=O)c1	-4	-6	4	24521*	-5
O=C(NCCO)c1cc(-c2cc(C(=O)NCCO)c3ccccc3n2)nc2ccccc12	-4	0	1	3286	-19
COc1ccc(C(O)c2ncc(-c3cccc(F)c3)[nH]2)cc1F (centres undefined)	-1	-4	nt	4031	-7
CC(C)c1ccc(C2C(C(=O)c3ccco3)=C(O)C(=O)N2CCN2CCOCC2)cc1 (centres undefined)	0	1	2	5710	3
Cc1ccc(S(=O)(=O)Nn2c(O)c(C=C3N=c4ccccc4=N3)sc2=S)cc1	8	6	-17	5052	-5
CC1(C)Cc2c(sc3c2c(=O)n(-c2ccc(Cl)cc2)c(=O)n3CC(N)=O)CO1	1	21	-10	4544	?
COc1ccc(CCC(=O)OCC(=O)NC(=O)c2ccc(Cl)cc2)cc1	0	-1	-22	3904	-13
CCCOc1ccc(/C=C/C(=O)Nc2ccc([N+](=O)[O-])cc2C)cc1OC	?	2	-7	22086*	0
Nc1ccc(C(=O)c2ccc3c(c2)OCCO3)cc1N	0	0	4	21110*	-6
CC(=O)Nc1ccc(/C=C(\C#N)C(=O)NCc2ccccc2)cc1	0	0	1	2668	-4
CCOc1cc(/C=C2/SC(=S)N(CC3CCCO3)C2=O)ccc1O (centres undefined)	10	8	+	3444	3
CCOc1ccc(-c2cc(C(=O)N3CCN(c4ccccn4)CC3)c3ccccc3n2)cc1	-1	0	-4	22531*	0
N#Cc1cc(-c2ccc(Cl)cc2)cnc1Sc1ccccc1	-2	-3	1	12401	-19
CC(=O)NCc1nc2ccccc2n1Cc1ccccc1C	0	-5	1	5297	-11
CC1CCCN(C/C=C/c2ccccc2[N+](=O)[O-])C1 (centres undefined)	1	-4	1	20230*	0
Cc1ccccc1N=Nc1c(O)[nH]c2ccccc12	0	9	482*	5770	-5
Cc1cc(O)c2c(c1)CC1C3CCC4CC(=O)CCC4(C)C3CC(=O)C21C (centres undefined)	0	0	-3	3661	1
COCCCn1c(=N)c(C(=O)NCc2ccc3c(c2)OCO3)cc2c(=O)n3ccccc3nc21	1	0	10	22332*	-1
CC(C)N1CC2=C(OC(N)=C(C#N)C2c2cccnc2)/C(=C/c2cccnc2)C1 (centres undefined)	-1	-1	64*	4547	5
O=C(NCc1cccc(C(F)(F)F)c1)C1CCCN(c2ncccn2)C1 (centres undefined)	?	-5	-1	22625*	0
Cn1c(=O)c2[nH]c(CN3CCCCC3)nc2n(C)c1=O	-1	4	-57	3999	4
SMILES	BoNT A protease	Anthrax LF inh2	MazF activator	Bead autofluor	BoNT F protease
Cc1cc(C)c2c(N)c(C(=O)c3ccc(Cl)cc3)sc2n1	0	0	11	2536	3
CS(=O)(=O)N1CCN(c2ccc(Cl)cc2[N+](=O)[O-])CC1	-1	0	8	2473	-2
O=[N+]([O-])c1cc(-c2cnc3ccccc3n2)ccc1Oc1ccc(F)cc1	?	-1	0	20404*	2
CCCCn1c(SCC(=O)Nc2nnc(C)s2)nc2c1c(=O)n(C)c(=O)n2C	?	2	2	22970*	2
C=CCN1CC(c2nc3ccccc3n2Cc2ccccc2)CC1=O (centres undefined)	?	0	2	20701*	-4
CC1=C(C(=O)OCC(C)C)C(c2ccsc2)NC(=O)N1 (centres undefined)	0	-5	11	16729*	-3
CCC(=O)N(C)/C=C1\Sc2ccccc2C1=O	0	1	-14	2550	2
N#Cc1ncn(C2OC(CO)C(O)C2O)c1N (centres undefined)	0	-7	3	2883	-5
CC(C)c1nc(SCC(=O)N2CCCC2)c2ccccc2n1	?	0	-10	22830*	1
C[C@H](CO)N1C[C@H](C)[C@@H](CN(C)S(=O)(=O)c2ccc(Oc3ccccc3)cc2)OCc2cnnn2CCCC1=O	-1	-7	2	3071	1
Cc1cccc(C)c1NC(=O)Cn1nnc(-c2ccc(N3CCOCC3)cc2)n1	-2	-2	-14	20925*	-3
COc1ccc(C(=O)C[n+]2cc(-c3ccc(OC)cc3)n3c2CCCC3)cc1	1	-2	29	3984	3
COCCN1CC(=O)N2C(c3cccc(OC)c3)c3[nH]c4ccccc4c3C[C@H]2C1=O (some centres undefined)	-2	-15	5	4135	-11
CCC(=O)Oc1ccc(-c2nc(-c3cccnc3)no2)cc1	-3	4	-8	20402*	-4
O=C(CCc1nc(-c2ccccc2)no1)NCCc1ccccc1	3	-10	-5	22301*	2
COc1ccc(Cl)cc1-c1cc(C(=O)Nc2ccc(C(C)(C)C)cc2)[nH]n1	0	-3	nt	2967	1
O=C(NC(=S)Nc1cc(Cl)ccc1N1CCOCC1)c1ccc(-c2cccc(Cl)c2)o1	-1	0	-2	16940*	0
CCOC(=O)N(C)C[C@@H]1OCc2ccccc2-c2c(n(C)c3ccccc23)C(=O)N([C@H](C)CO)C[C@H]1C	-1	3	9	4106	-6
CC1CC(C)CN(C(=O)Cn2c(SCC(=O)N3CCc4ccccc4C3)nc3ccccc32)C1 (centres undefined)	-1	1	-39	4589	26
CCOC(=O)CC(=O)CSc1nc2c(sc(=S)n2-c2ccccc2)c(=O)[nH]1	?	0	-1	21967*	3
CC(C)(C)OC(=O)N1CCCC(C(=O)Nc2ccc(C(=O)N3CCCCC3)cc2)C1 (centres undefined)	0	2	2	3658	0
CCc1ccc(N2CN(Cc3cccnc3)CNC2=S)cc1	0	-3	5	4108	3
CCOC(=O)c1ccc(NC(=O)CCNS(=O)(=O)c2ccc3c(c2)oc(=O)n3C)cc1	0	-2	6	23217*	0
COc1ccc(C)cc1N(CC(=O)NCCSCc1cccc(Cl)c1)S(C)(=O)=O	1	8	-4	3639	?
COc1cc(C(=O)COC(=O)c2cccs2)cc(OC)c1OC	0	0	0	3814	-2
Cc1cc(Br)ccc1OCCCCNCCO	-7	-1	2	21727*	-9
O=C1/C(=C\c2ccncc2)N2CCC1CC2	-2	-10	-21	6041	-35
C/C(=C\C(=O)Nc1nccs1)c1ccccc1	?	-4	4	17209*	-6
